# Assay results published in PubChem BioAssay AID1730 (National Center for Advancing Translational Sciences (NCATS), 2009).
# Inconclusive results are not listed. A call without a number means that no potency is given here. The source made the active and inactive calls. Calls follow the shape of the dose curve; as a rule, active = well fitted inhibition curve with a large enough effect; inconclusive = small, poorly fitted or top-dose-only effect; inactive = no such curve, though single readings can be large or run the other way.
# Assay: Counterscreen Assay for Inhibitors of the ERK Signaling Pathway using a Homogeneous Screening Assay
# Settings: AlphaScreen bead counterscreen in cell lysate, 5 h; series mostly up to 45.6 µM
# From the text: qHTS Assay for Inhibitors of the ERK Signaling Pathway using a Homogeneous Screening Assay
# NIH Chemical Genomics Center [NCGC]
# NIH Molecular Libraries Screening Centers Network [MLSCN]
# Assay Submitter (PI): Dr. Wei Zheng, NCGC/NIH
# The Ras/extracellular-signal-regulated kinase (ERK) mitogen activated protein (MAP) kinase signaling pathway (ERK1/2 cascade) plays is a key role in transmitting signals from the cell surface to the nucleus (Nishida and Gotoh 1993; Chang and Karin, 2001). The cascade is initiated by the small G-protein Ras, which recruits Raf […], where activation occurs. Alternatively, this pathway can be activated by elevating intracellular cAMP.
# Activation of the ERK pathway is essential in increased cell division and cell survival. Sustained and constitutive activation of the ERK pathway, however, has been linked to uncontrolled cell proliferation, increased cell survival, and tumor progression. Thus, the ERK has been as an attractive target for cancer chemotherapy in the past few years (Sebolt-Leopold and Herrera, 2004). Given its physiological and pathological importance, assessment of ERK phosphorylation has been broadly performed in both basic research and drug discovery. Most assays for the measurement of ERK phosphorylation use the antibody-based detection methods, such as western blot and ELISA. These assays require multiple reagent additions with cell wash steps and are not suitable for high-throughput screening.
# The current cell-based ERK phosphorylation assay was performed using AlphaScreen platform. AlphaScreen is a two bead-based proximity-dependent chemical energy transfer luminescent assay platform. The assay reagents (ERK SureFire(TM) kit) were supplied from TGR BioSciences (Australia). In the presence of specific antibodies, phosphorylated ERK will bring "donor" and "acceptor" beads to a proximity range (<200 nm), and subsequently lead a chemical luminescent reaction upon exciting donor beads with 680 nm laser. To exclude the assay-related false positives, we used a biotinylated rabbit IgG to perform a counter-screen. The biotinylated antibody mimics the phosphorylated ERK1/2 for bringing streptavidin coated beads and protein-A coated beads to a proximity range for the AlphaScreen detection.
# NCGC Assay Protocol Summary:
# Biotinylated rabbit IgG was used to perform a counter-screen in the context of an AlphaScreen assay kit provided by PerkinElmer. Data were normalized to the controls for basal activity (DMSO only) and 100% activation (25 nM IgG). AC50 values were determined from concentration-response data modeled with the standard Hill equation.
# (1) Seed 4 ul/well of resuspended frozen HEK293 cells containing 2000 cells in white 1536-well plates for overnight with 1% FBS at 37C under a humidified atmosphere containing 5% CO2 and 95% air.
# (2) Add 23 nL compounds in DMSO solution. The final titration was 0.6 nM to 46 uM.
# (3) Incubate at 37C for 30 min.
# (4) Dispense 0.5uL vasopressin (25 nM in final)
# (5) Incubate at 37C for 5 min.
# (6) Dispense 0.5uL of 1:2 diluted 5x lysis buffer.
# (7) Incubate at 37C for 10 min.
# (8) Dispense 1.5uL of mixture of activation buffer and reaction buffer with AlphaScreen beads (streptavidin donor beads and protein-A acceptor beads, 10 ng/well for each).
# (9) Incubate at room temperature for 5 hr.
# (10) Detect the assay plate in an EnVision plate reader (PerkinElmer) using the AlphaScreen detection mode.
# Keywords: ERK, MEK, type-1 vasopressin receptors, homogenous, cell-based kinase assay, MLSMR, MLSCN, NIH Roadmap, qHTS and NCGC
row,Compound,Potency
1,C=C[C@@]1(C)CC(=O)[C@@]2(O)[C@@]3(C)[C@@H](O)CCC(C)(C)[C@@H]3[C@H](O)[C@H](OC(C)=O)[C@@]2(C)O1,inactive
2,CS(=O)(=O)Nc1cccc(-c2ccc3ncnc(Nc4ccc(F)cc4)c3c2)c1,inactive
3,C/C(=N\Nc1nnc(-c2ccccc2)c(-c2ccccc2)n1)c1cccc([N+](=O)[O-])c1,inactive
4,COc1ccc(CC(=O)Nc2cccc(-c3nnc(-c4ccc(C)cc4)o3)c2)cc1OC,inactive
5,CC(/C=C/c1ccccc1)=N\Nc1ccccc1[N+](=O)[O-],3.16 µM (active)
6,CN(C)c1cc2c(Nc3ccc4c(cnn4Cc4ccccc4)c3)ncnc2cn1,inactive
7,COC(=O)Cc1c(C)c2ccc(OC(=O)c3ccco3)cc2oc1=O,inactive
8,CCCN1C(=O)/C(=C2/C=Cc3ccccc3N2CC)SC1=S,3.55 µM (active)
9,N#CC(C#N)=c1ccc2c(c1)N1C3=C(CCCC3)CC3CCCCC31N=2 (stereo not given),4.47 µM (active)
10,COc1ccc(-c2ccc(SCC(=O)N3CCCC3)nn2)cc1OC,inactive
11,CNc1cccc2c1C(=O)c1ccccc1C2=O,5.01 µM (active)
12,Fc1cccc(Nc2ncnc3sc4c(c23)CCC4)c1,inactive
13,CCOC(=O)Cc1csc(NC(=O)CSc2ncnc3c2cnn3-c2ccc(OC)cc2)n1,inactive
14,CCOc1ccc(/C(O)=C2/C(=O)C(=O)N(c3ncccn3)C2c2ccccc2)cc1 (stereo not given),inactive
15,Cc1ccc(Nc2ncnc3sc(C)c(C)c23)cc1,inactive
16,Cc1sc2ncnc(Sc3nnnn3-c3ccc(Cl)cc3)c2c1C,inactive
17,O=C1c2ccc(O)c(O)c2C(=O)c2c(O)ccc(O)c21,4.47 µM (active)
18,CN(C)c1ccc(Nc2c3c4c(cccc4n(C)c2=O)C(=O)c2ccccc2-3)cc1,3.16 µM (active)
19,Cc1ccc(NNc2c(C)nc3ccccc3nc2=O)cc1,inactive
20,Cc1cccc(CNc2ncnc3ccc(-c4cccc(NS(C)(=O)=O)c4)cc23)c1,inactive

row,Compound,Potency
1,COc1ccc(CC(=O)Nc2cccc(-c3nnc(-c4cccc(C)c4)o3)c2)cc1OC,inactive
2,O=C1c2ccccc2C(=O)c2c1cccc2N1CCCC1,10 µM (active)
3,CN(C)CCCn1cc(C2=C(c3c[nH]c4ccccc34)C(=O)NC2=O)c2ccccc21,35.5 µM (active)
4,c1ccc(Nc2ncnc3ccc(-c4cccnc4)cc23)cc1,inactive
5,Cc1sc2ncnc(Nc3ccccc3)c2c1C,inactive
6,C=C[C@]1(C)CC(=O)[C@@]2(O)[C@@]3(C)C(O)CCC(C)(C)C3C(O)C(OC(C)=O)[C@@]2(C)O1 (stereo not given in full),inactive
7,CC1(C)OC(c2ccccc2)=C/C(=C/C=C2C(=O)c3ccccc3C2=O)O1,2.24 µM (active)
8,Cc1nc2ccccc2c2oc(C(=O)N3CCc4ccccc4C3)cc12,inactive
9,O=C(Nc1nccs1)c1cc2sccc2n1Cc1ccc(F)cc1,inactive
10,c1ccc(Nc2ncnc3sc4c(c23)CCC4)cc1,inactive
11,c1ccc(-c2csc(-c3nc4ccccc4[nH]3)n2)cc1,inactive
12,COc1cc2ncnc(NCc3cccc(Cl)c3)c2cc1OC,inactive
13,COc1ccc(C2=Nn3c(nnc3-c3ccccc3OC)SC2)cc1OC,inactive
14,CC(=O)N1CCC(=NNc2nc3ccccc3s2)CC1,inactive
15,CCOC(=O)c1ccc(NC(=O)c2ccc(C)c(S(=O)(=O)N3CCOCC3)c2)cc1,inactive
16,Cc1cc2nc3ccc(=[N+](C)C)cc-3sc2cc1N,inactive
17,C=CS(=O)(=O)c1ccc(Oc2ccc(S(=O)(=O)C=C)cc2)cc1,inactive
18,Fc1ccc(Nc2ncnc3sc4c(c23)CCC4)cc1F,inactive
19,COC(=O)c1cc(-c2ccc(OC)c(OC)c2)on1,inactive
20,Cc1ccc(Nc2ncnc3sc(C)c(C)c23)cc1C,inactive
